Our source for the outcome and AC50 values is PubChem BioAssay (EPA / NIEHS).

As usually defined, the AC50 is the concentration at which the activity in the assay is half-maximal.

SMILES strings stand for the structures. Records with an inconclusive call do not appear. Active and inactive are the calls of the source. How the source made its calls: active means hit-call score of the fitted dose curve at least 0.9, where 1 is the maximum; inconclusive means response in the unintended direction; inactive means score below 0.9.

Assay [1] has as its target Estrogen receptor (Homo sapiens) (UniProt P03372). In words: OT_ER_ERaERa_1440: Odyssey Thera (OT) 24-hour HEK293T Protein-Complementation Assay for Estrogen Receptor-alpha/-alpha Homodimer (AID 2283349).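 Further: hits raise fluorescence above DMSO for agonists and antagonists alike.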 The gist of the method:
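HEK293T, stable ERα LBD (aa 310-547) homodimer PCA; 24 h compound exposure; mean fluorescence intensity (nuclear for agonists, nuclear plus cytoplasmic for antagonists) vs vehicle; positive fitting direction, DMSO baseline.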

Assay [2] shares this target. The assay is described as follows: OT_ER_ERaERa_0480: Odyssey Thera (OT) 8-hour HEK293T Protein-Complementation Assay for Estrogen Receptor-alpha/-alpha Homodimer (AID 2283351).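 Further: rise in fluorescence from reassembled reporter fragments on ERα LBD homodimer in nucleus or whole cell.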 The gist of the method:
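Read-out: fluorescence intensity rise relative to DMSO, nuclear for agonists, nuclear plus cytoplasmic for antagonists. Construct is the ERα LBD (aa 310-547) homodimer fragment-complementation pair, stably expressed in HEK293T; exposure 8 h.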

The target of assay [3] is T1, Estrogen receptor (Homo sapiens) + Estrogen receptor beta (Homo sapiens) (UniProt P03372+Q92731). The assay is described as follows: OT_ER_ERaERb_0480: Odyssey Thera (OT) 8-hour HEK293T Protein-Complementation Assay for Estrogen Receptor-alpha/-beta Heterodimer (AID 2283352). The gist of the method:
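Increase in mean fluorescence intensity, measured by laser scanning plate cytometry, reported ER-alpha/ER-beta LBD complementation in HEK293T cells after 8 h chemical exposure. DMSO served as baseline; basal signal is low, punctate and cytoplasmic.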

The target of assay [4] is T1, Estrogen receptor (Homo sapiens) + Estrogen receptor beta (Homo sapiens). The assay is described as follows: OT_ER_ERaERb_1440: Odyssey Thera (OT) 24-hour HEK293T Protein-Complementation Assay for Estrogen Receptor-alpha/-beta Homodimer (AID 2283356).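 Further: heteromer of ER alpha and ER beta binding domains; hits raise reporter fluorescence and both agonists and antagonists give an increase.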 The gist of the method:
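Heterodimerisation of ERα (aa 310-547) and ERβ (aa 263-489) ligand binding domains was tracked as fluorescence gain in stably transfected HEK293T cells following 24 h dosing, normalised to DMSO controls.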

For assay [5], the target named is Retinoic acid receptor alpha (Homo sapiens) (UniProt P10276). In words: NVS_NR_hRAR_Antagonist: NovaScreen (NVS) Nuclear Receptor Binding Assay for human Retinoic Acid Alpha Receptor Antagonism (RAR) (AID 2283358). The gist of the method:
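RARalpha antagonism was read by TR-FRET as loss of binding signal versus DMSO, 2 h after chemical addition, in a biochemical format. Single-concentration duplicates (25 uM) were run first, and actives were retested in concentration series.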

The target in assay [6] is Bile acid receptor (Homo sapiens) (UniProt Q96RI1). The assay is described as follows: NVS_NR_hFXR_Antagonist: NovaScreen (NVS) Nuclear Receptor Binding Assay for human Farnesoid X Receptor Antagonism (FXR) (AID 2283350). The gist of the method: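 Antagonist-format time-resolved FRET binding assay with extracted human receptor protein, read 1 hour after compound addition. Compounds first screened at 25 uM in duplicate, then actives tested in concentration series, with loss of signal relative to DMSO.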

The target in assay [7] is Glucocorticoid receptor (Homo sapiens) (UniProt P04150). In words: NVS_NR_hGR: NovaScreen (NVS) Nuclear Receptor Binding Assay for human Glucocorticoid Receptor (GR) (AID 2283363).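 On AC50: activity is loss of specific radioligand binding signal relative to DMSO.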 The gist of the method:
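Compounds first tested in duplicate at 25 uM, actives followed up in concentration series. Binding to extracted GR protein measured as competitive radioligand displacement, filter scintillation read 16 h post-dosing, normalised to DMSO.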

For assay [8], the target named is Nuclear receptor subfamily 1 group I member 2 (Homo sapiens) (UniProt O75469). In words: NVS_NR_hPXR: NovaScreen (NVS) Nuclear Receptor Binding Assay for human Pregnane X Receptor (PXR) (AID 2283365).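 Further: a drop in FRET signal versus DMSO baseline means the compound binds.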 The gist of the method:
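Binding was measured by time-resolved fluorescence resonance energy transfer after a 2 h exposure of extracted human PXR protein without cells. Compounds were first tested at 25 uM in duplicate, with concentration series for actives; DMSO defined baseline.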

Assay [9] has as its target Androgen Receptor/SRC-1 Co-activator, AR (gene 367) (UniProt P10275). The assay is described as follows: OT_AR_ARSRC1_0960: Odyssey Thera (OT) 16-hour HEK293T Protein-Complementation Assay for Androgen Receptor/SRC-1 Co-activator (AID 2283353).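 Further: actives raise the signal above DMSO so potency reflects increased AR and SRC-1 complex.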 The gist of the method: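 Readout: 488 nm nuclear-to-cytoplasmic fluorescence ratio from imaging of at least 400 cells per image, 16 h post-dose. Reporter is Venus YFP complementation between AR and SRC-1 fusions, stably expressed in HEK293T; activity scored upward relative to DMSO.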

For assay [10] the target is unchanged. In words: OT_AR_ARSRC1_0480: Odyssey Thera (OT) 8-hour HEK293T Protein-Complementation Assay for Androgen Receptor/SRC-1 Co-activator (AID 2283354).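 Further: hits raise the complementation signal above DMSO so AC50 marks enhancers.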 The gist of the method: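 Reconstituted split-Venus YFP signal from AR–SRC-1 interaction, read by imaging 8 h post-dose in stable HEK293T lines. The 488 nm nucleus-to-cytoplasm ratio (≥400 cells/image) was fitted upward against DMSO.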

For assay [11], the target named is Estrogen receptor beta (Homo sapiens) (UniProt Q92731). In words: OT_ER_ERbERb_0480: Odyssey Thera (OT) 8-hour HEK293T Protein-Complementation Assay for Estrogen Receptor-beta/-beta Homodimer (AID 2283357).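 Further: active means signal gain over DMSO baseline.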 The gist of the method: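 ER-beta LBD homodimer PCA stably expressed in HEK293T; 8 h compound exposure, then formaldehyde fixation and Draq5 staining. Gain in nuclear/cytoplasmic fluorescence intensity versus DMSO vehicle, read on laser scanning cytometer.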
Chain of Estrogen receptor beta (Homo sapiens) (Q92731 whole entry, looked up, the tested form may be a part): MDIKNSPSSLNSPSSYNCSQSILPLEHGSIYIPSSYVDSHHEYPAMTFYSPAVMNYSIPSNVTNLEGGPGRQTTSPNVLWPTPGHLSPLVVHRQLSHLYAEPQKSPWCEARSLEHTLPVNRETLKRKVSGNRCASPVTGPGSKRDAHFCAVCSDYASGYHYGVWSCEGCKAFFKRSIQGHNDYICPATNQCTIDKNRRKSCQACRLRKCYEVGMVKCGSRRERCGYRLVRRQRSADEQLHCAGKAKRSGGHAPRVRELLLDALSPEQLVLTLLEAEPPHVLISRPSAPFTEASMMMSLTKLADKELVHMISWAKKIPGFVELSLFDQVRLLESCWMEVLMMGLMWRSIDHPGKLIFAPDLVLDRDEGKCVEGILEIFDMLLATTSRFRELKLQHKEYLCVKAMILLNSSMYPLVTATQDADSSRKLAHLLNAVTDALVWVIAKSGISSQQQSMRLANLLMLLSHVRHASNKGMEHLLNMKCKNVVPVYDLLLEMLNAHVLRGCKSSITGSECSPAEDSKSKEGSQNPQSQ

For assay [12], the target named is PGR (gene 5241) (UniProt P06401). In words: NVS_NR_hPR: NovaScreen (NVS) Nuclear Receptor Binding Assay for human Progestron Receptor (PR) (AID 2283360).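 Further: active means loss of bound radioligand signal versus DMSO baseline.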 The gist of the method:
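Cell-free radioligand binding using receptor protein extracted from T47D cells, read by scintillation counting 18 hours after dosing. Loss of signal relative to DMSO baseline indicates displacement; primary screen single concentration 25 uM in duplicate, actives followed in concentration series.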

The target in assay [13] is rat Mineralocorticoid Receptor (MR), Nr3c2 (gene 25672) (UniProt P22199). The assay is described as follows: NVS_NR_rMR: NovaScreen (NVS) Nuclear Receptor Binding Assay for rat Mineralocorticoid Receptor (MR) (AID 2283355). The gist of the method: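 Primary HTS ran in duplicate at a single 25 uM concentration, with concentration-series follow-up for actives. Receptor source: adrenalectomized rat brain supernatant, cell-free. Radioligand displacement read by scintillation at 24 h, relative to DMSO baseline.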

Assay [14] deals with guinea pig Sigma Receptor, Non-selective Binding, SIGMAR1 (gene 100135589) (UniProt Q60492). In words: NVS_OR_gSIGMA_NonSelective: NovaScreen (NVS) Nuclear Receptor Binding Assay for guinea pig Sigma Receptor, Non-selective Binding (AID 2283367). The gist of the method:
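Guinea pig brain membrane sigma sites were labelled with a radioligand, and bound radioactivity was counted after filtration 1 h post-dose. Compounds were screened at 25 uM in duplicate, then retested as concentration series when active.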

Chain of Glucocorticoid receptor (Homo sapiens) (P04150 whole entry, looked up): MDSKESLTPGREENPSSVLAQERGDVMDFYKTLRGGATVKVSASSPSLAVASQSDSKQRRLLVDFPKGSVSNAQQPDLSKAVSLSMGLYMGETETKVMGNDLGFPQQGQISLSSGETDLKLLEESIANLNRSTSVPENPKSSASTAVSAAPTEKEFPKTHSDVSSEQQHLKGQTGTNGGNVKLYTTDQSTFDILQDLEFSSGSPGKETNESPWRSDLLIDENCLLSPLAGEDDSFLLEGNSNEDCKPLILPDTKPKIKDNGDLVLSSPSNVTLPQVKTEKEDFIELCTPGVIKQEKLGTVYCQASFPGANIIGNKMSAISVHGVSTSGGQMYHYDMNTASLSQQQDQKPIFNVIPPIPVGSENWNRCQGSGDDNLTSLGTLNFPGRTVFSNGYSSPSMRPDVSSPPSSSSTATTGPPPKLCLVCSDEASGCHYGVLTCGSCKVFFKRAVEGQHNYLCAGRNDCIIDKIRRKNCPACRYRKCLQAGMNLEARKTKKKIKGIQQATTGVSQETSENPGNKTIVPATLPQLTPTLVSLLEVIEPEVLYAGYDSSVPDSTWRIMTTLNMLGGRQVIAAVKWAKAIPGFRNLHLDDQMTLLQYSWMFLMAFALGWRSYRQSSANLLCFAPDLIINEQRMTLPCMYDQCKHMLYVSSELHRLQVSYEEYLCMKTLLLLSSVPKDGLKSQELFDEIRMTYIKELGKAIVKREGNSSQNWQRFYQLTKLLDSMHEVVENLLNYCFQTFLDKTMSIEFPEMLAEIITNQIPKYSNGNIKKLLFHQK
T1 sequence (P03372 whole entry, looked up, the tested form may be a part): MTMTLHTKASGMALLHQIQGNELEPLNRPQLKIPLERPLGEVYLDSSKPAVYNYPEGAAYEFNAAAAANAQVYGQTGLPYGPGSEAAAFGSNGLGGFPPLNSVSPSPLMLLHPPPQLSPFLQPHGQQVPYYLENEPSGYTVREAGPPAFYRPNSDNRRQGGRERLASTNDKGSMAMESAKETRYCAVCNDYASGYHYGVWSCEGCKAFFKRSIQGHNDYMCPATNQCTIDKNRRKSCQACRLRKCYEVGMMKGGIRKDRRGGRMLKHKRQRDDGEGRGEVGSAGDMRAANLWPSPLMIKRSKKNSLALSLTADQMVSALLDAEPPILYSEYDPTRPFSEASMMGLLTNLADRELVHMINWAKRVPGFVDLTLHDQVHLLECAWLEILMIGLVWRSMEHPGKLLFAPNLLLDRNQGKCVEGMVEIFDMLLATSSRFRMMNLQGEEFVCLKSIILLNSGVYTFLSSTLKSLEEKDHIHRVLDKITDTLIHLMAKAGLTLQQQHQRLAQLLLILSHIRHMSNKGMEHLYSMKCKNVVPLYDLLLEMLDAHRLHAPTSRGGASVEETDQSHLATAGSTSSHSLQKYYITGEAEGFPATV
T1 sequence (Q92731 whole entry, looked up, the tested form may be a part): as the sequence (Q92731 whole entry, looked up, the tested form may be a part) above
Chain of Estrogen receptor (Homo sapiens) (P03372 whole entry, looked up, the tested form may be a part): as the sequence (P03372 whole entry, looked up, the tested form may be a part) above
Chain of Retinoic acid receptor alpha (Homo sapiens) (P10276 whole entry, looked up): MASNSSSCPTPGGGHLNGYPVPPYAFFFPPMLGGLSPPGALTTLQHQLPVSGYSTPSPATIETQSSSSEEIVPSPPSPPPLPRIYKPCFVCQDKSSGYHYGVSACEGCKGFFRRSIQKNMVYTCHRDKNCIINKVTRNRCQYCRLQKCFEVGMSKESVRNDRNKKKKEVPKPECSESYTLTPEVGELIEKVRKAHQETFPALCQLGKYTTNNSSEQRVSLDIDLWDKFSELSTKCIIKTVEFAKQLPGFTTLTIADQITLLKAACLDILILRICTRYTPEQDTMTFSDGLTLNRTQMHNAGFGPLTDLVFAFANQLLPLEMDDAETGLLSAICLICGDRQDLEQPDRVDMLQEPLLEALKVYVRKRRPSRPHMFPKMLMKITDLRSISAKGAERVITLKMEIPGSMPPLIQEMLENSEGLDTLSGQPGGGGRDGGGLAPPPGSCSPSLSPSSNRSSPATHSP
Chain of Androgen Receptor/SRC-1 Co-activator, AR (gene 367) (P10275 whole entry, looked up, the tested form may be a part): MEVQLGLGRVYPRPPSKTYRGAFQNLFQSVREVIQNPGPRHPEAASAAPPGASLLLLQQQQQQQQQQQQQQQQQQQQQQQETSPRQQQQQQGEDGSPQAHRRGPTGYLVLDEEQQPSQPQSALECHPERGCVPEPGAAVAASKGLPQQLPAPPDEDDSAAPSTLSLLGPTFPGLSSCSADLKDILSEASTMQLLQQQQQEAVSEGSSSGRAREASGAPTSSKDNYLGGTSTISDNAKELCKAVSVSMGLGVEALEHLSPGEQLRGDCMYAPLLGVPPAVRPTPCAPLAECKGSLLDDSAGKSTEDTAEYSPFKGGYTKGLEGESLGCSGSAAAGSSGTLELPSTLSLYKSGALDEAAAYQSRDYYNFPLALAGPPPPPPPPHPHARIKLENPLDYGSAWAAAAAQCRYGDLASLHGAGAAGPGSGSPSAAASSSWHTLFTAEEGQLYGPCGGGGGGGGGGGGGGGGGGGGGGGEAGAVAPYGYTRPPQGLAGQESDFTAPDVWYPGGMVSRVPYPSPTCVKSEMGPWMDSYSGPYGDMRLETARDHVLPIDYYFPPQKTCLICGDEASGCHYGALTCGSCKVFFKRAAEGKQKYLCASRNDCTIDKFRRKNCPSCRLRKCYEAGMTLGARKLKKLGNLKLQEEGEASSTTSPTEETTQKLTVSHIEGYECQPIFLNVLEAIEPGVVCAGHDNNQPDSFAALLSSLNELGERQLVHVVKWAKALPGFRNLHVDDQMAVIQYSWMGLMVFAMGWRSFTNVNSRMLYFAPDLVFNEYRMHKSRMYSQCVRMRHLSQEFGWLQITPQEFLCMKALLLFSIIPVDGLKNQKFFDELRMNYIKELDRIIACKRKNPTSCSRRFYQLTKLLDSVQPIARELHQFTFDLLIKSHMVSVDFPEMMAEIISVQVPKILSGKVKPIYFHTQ
Chain of guinea pig Sigma Receptor, Non-selective Binding, SIGMAR1 (gene 100135589) (Q60492 whole entry, looked up): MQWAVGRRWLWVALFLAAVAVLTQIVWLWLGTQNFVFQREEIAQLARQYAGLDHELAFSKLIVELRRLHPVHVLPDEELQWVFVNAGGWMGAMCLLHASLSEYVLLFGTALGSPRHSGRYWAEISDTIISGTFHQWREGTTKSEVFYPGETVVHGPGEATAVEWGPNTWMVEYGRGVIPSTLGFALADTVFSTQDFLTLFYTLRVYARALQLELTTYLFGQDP

With `O=C1C2CC=CCC2C(=O)N1SC(Cl)(Cl)Cl` (configuration not stated), the compound was classed as inactive in assay [1], in assay [2], in assay [3], in assay [4] and in assay [5].
For the compound `CC(C)C1(C)N=C(c2ncccc2C(=O)O)NC1=O` (configuration not stated), the compound was classed as inactive in assay [6], in assay [2], in [7] and in assay [8].
`COC(=O)c1c(C(F)F)nc(C(F)(F)F)c(C2=NCCS2)c1CC(C)C`: the call in assay [2], in assay [9], in assay [10], in assay [4] and in assay [11] was inactive. Further, the AC50 in assay [3] is 17.2 µM (active).
Consider `Cc1cc(C)nc(Nc2ccccc2)n1`, for which the result in assay [2] was inactive.
With `CCOP(=O)(OCC)Oc1nc(Cl)c(Cl)cc1Cl`, the result in [2], in [3], in [10], in assay [4], in assay [11] and in [5] was inactive. Moreover, in assay [12], the outcome was inactive. For the same compound, the AC50 in assay [9] was 33.2 µM (active).
As for `COCC(C)N(C(=O)CCl)c1c(C)csc1C` (configuration not stated), the result in [2], in assay [3] and in assay [4] was inactive.
`CS(=O)(=O)c1cc(C(F)(F)F)ccc1C(=O)c1cnoc1C1CC1`: the compound was classed as inactive in assay [2], in assay [3], in assay [4], in assay [11] and in assay [5].
For `CC(C)Oc1cccc(NC(=O)c2ccccc2C(F)(F)F)c1`, the result in assay [1], in assay [3], in assay [4], in assay [5], in assay [12] and in assay [7] was inactive.
Regarding `CO/N=C(/C1=NOCCO1)c1ccccc1Oc1ncnc(Oc2ccccc2Cl)c1F`, the call in [2] was inactive.
For the compound `COc1ccc(-c2ccccc2)cc1NNC(=O)OC(C)C`, the outcome in [1], in [3], in assay [9], in [10], in [13] and in [4] was inactive. In addition, the outcome in [11] was inactive.
`O=c1n(Cl)c(=O)n(Cl)c(=O)n1Cl`: the compound was called inactive in assay [2], in assay [4], in assay [11] and in assay [5].
For the compound `CCCC(=NOCC)C1=C(O)CC(CC(C)SCC)CC1=O` (configuration not stated), the result in assay [3], in assay [13], in assay [4], in assay [11] and in assay [5] was inactive.
On to `N#Cc1c[nH]cc1-c1cccc2c1OC(F)(F)O2`, for which the values for the AC50 in [1] and in assay [7] were 31 µM (active) and 1.57 µM (active), respectively. Moreover, the compound was called inactive in assay [2].
`COCC(=O)N(c1c(C)cccc1C)C(C)C(=O)OC` (configuration not stated): the result in [3], in assay [4] and in assay [11] was inactive.
Take `CCC(C)n1c(=O)[nH]c(C)c(Br)c1=O` (configuration not stated): the call in [2], in [3] and in [4] was inactive.
In the case of `COC(=O)NS(=O)(=O)c1ccc(N)cc1`, the result in assay [1], in assay [3], in assay [13], in [4] and in assay [11] was inactive.
As for `CSC(=O)c1c(C(F)F)nc(C(F)(F)F)c(C(=O)SC)c1CC(C)C`, the result in assay [2] and in assay [14] was inactive. Moreover, the values for the AC50 in assay [3], in assay [4] and in [11] were 31.9 µM (active), 31 µM (active) and 18.1 µM (active), respectively.
As for `Cn1c(-c2ccccc2)cc(-c2ccccc2)[n+]1C`, the compound was classed as inactive in assay [2], in [3] and in [11]. In addition, the AC50 in [14] is 0.133 µM (active).
Turning to `O=P(O)(O)CCCl`, the compound was classed as inactive in assay [2].
With `Cc1ccc(N=CN(C)C=Nc2ccc(C)cc2C)c(C)c1`, the result in assay [2], in [4], in assay [11] and in assay [5] was inactive.
In the case of `COc1cc(OC)nc(NC(=O)NS(=O)(=O)c2ncccc2OCC(F)(F)F)n1`, the outcome in [2], in assay [3], in assay [4] and in assay [11] was inactive.
As for `CC(C)N1C(=O)N(c2ccccc2)CSC1=NC(C)(C)C`, the compound was called inactive in [2], in assay [3], in assay [10] and in [4]. Further, the AC50 in [9] is 62.9 µM (active); in assay [11], 21.1 µM (active).
Consider `COc1cc(Cl)c(OC)cc1Cl`, for which the compound was classed as inactive in assay [2], in [3], in assay [4] and in assay [11].
